Laboratory results as given in PubChem BioAssay (NCATS).
Where “and” joins values, the source holds several entries; their conditions need not be identical. Equal entries are not always repeated. Unmarked numbers belong to inactive results. Results filed as inconclusive are left out. Entries that show only a call come without a potency. Calls of active or inactive are those of the source. Unless noted, calls come from the whole dose curve; as a rule, active = well fitted curve in the direction sought with a large enough effect; inconclusive = small, poorly fitted or top-dose-only effect, or another doubt; inactive = no such curve, though single readings can be large; an effect the other way counts as inactive or inconclusive.

What was measured:
[1] = Cell Viability - MRC5 (AID 434; calls by dose curve;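 note: potency is the fitted concentration of half-maximal effect; cells exposed to compound for 40 hours at 37 °C; potency reflects cytotoxicity seen as loss of intracellular ATP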); details: MRC5 lung fibroblast viability, qHTS
Outline: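 AC50 values come from Hill-equation fits of intracellular ATP loss, measured by CellTiter-Glo luminescence. Normal lung fibroblasts (MRC5) had 40 hr compound treatment at 37 C, normalized between DMSO and 100 uM tamoxifen.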

[2] = Cellular Toxicity (caspase-3) HepG2 (AID 654); details: HepG2 caspase-3 activation, luminescence; series mostly up to 92.2 µM; note: potency is the fitted concentration of half-maximal effect;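 for caspase-3 activation: cells exposed to compound for 16 hours before reading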
Outline: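 Luminescent Caspase-Glo 3/7 readout after 16 hr compound exposure of human hepatocellular carcinoma HepG2 cells at 37 °C; qHTS concentration-response, normalized DMSO = 0%, 100 uM tamoxifen = 100%; AC50 by standard Hill equation.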

[3] = Cellular Toxicity (caspase-3) HUV-EC-C (AID 656); details: HUV-EC-C cells, caspase-3 activation (apoptosis); series mostly up to 92.2 µM; note: potency is the fitted concentration of half-maximal effect
Outline: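 HUV-EC-C endothelial cells, 1000/well, were pre-incubated 5 hr at 37°C, then exposed to compounds for 16 hr at 37°C. Caspase-Glo 3/7 luminescence was read after 20 min at room temperature. AC50 came from Hill fits, normalized to DMSO and 100 uM tamoxifen.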

[4] = Cellular Toxicity (caspase-3) BJ (AID 658); details: BJ fibroblasts, luminescence; Potency: caspase-3 activation; series mostly up to 91.7 µM
Outline: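 Caspase-Glo 3/7 luminescence, read 1 hr after reagent at room temperature, in normal BJ fibroblasts exposed 16 hours at 37 °C. AC50 values from Hill-equation concentration-response, scaled between DMSO basal and 10 uM staurosporine as 100%.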

[5] = Cellular Toxicity (caspase-3) MRC-5 (AID 659); details: MRC-5 cells, luminescence, normalized: DMSO 0%, 10 µM staurosporine 100%; series mostly up to 91.7 µM
Outline: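 Luminescent Caspase-Glo 3/7 read-out (1 h, room temperature) after a 16 h, 37 °C compound exposure of MRC-5 lung fibroblasts at 1500 cells/well. Concentration-response AC50 from Hill equation; 0% DMSO, 100% 10 uM staurosporine.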

[6] = Cellular Toxicity (caspase-3) H-4-II-E (AID 663); details: H-4-II-E rat hepatoma; Potency: caspase-3 activation; series mostly up to 92.2 µM; note: potency is the fitted concentration of half-maximal effect;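 for caspase-3 activation: cells exposed to compound for 16 hr before readout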
Outline: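 Caspase 3/7 activation measured by luminescent aminoluciferin substrate cleavage after 16 hr compound treatment of H-4-II-E cells in complete medium. Increase normalized between DMSO (basal) and 100 uM tamoxifen (100%); Hill-equation AC50 from concentration-response.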

[7] = Cellular Toxicity (caspase-3) Renal Proximal Tubule (AID 667); details: renal proximal tubule cells, primary cells freshly taken from rat; Potency: caspase-3 activation; series mostly up to 91.7 µM;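 note: cells exposed to compound for 16 hours at 37 °C before detection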; note: potency is the fitted concentration of half-maximal effect
Outline: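 Primary rat proximal tubule cells, 1000/well, 5 h plating at 37 °C, then compound 16 h at 37 °C. Caspase-Glo 3/7 reagent, 1 h RT, luminescence. Normalized to DMSO (basal) and 10 uM staurosporine (100%); Hill-fit AC50.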

[8] = Cell Viability - LYMP1-003 - Assay at 24 hr (AID 963); details: LYMP1-003 lymphoblastoid cell viability; series mostly up to 92.2 µM; note: potency is the fitted concentration of half-maximal effect
Outline: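 CellTiter-Glo luminescence (intracellular ATP) read after 24 hr, 37 C compound exposure of 2500 LYMP1-003 human lymphoblastoid cells/well in complete medium; qHTS concentration series; AC50 via standard Hill equation.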

[9] = qHTS Assay for Identification of Small Molecule Inducers of Hypoxia Response (AID 2120; active = well fitted curve in the direction sought with a large enough effect in the signal ratio, with a control signal flat, not every such curve was filed as active; the % refers to the signal ratio); details: hypoxia response reporter cells, beta-lactamase ratio readout; series mostly up to 104 µM
Outline: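 Read-out: CCF4 FRET emission ratio 460nm/530nm (excitation 405nm), converted to %Activity, with AC50 fitted across a compound titration. ME-180 cells carried an HRE-driven beta-lactamase reporter; compound exposure 17 h, 37 degrees C.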

[10] = biological target: Peroxisome proliferator-activated receptor alpha (Homo sapiens) (UniProt Q07869); assay: qHTS assay for small molecule agonists of the peroxisome proliferator-activated receptor alpha (PPARalpha) signaling pathway (AID 651778); details: PathHunter PPARalpha complementation, chemiluminescence, 6 h; max response: stronger effect = higher value
Sequence of Peroxisome proliferator-activated receptor alpha (Homo sapiens) (Q07869 whole entry, looked up): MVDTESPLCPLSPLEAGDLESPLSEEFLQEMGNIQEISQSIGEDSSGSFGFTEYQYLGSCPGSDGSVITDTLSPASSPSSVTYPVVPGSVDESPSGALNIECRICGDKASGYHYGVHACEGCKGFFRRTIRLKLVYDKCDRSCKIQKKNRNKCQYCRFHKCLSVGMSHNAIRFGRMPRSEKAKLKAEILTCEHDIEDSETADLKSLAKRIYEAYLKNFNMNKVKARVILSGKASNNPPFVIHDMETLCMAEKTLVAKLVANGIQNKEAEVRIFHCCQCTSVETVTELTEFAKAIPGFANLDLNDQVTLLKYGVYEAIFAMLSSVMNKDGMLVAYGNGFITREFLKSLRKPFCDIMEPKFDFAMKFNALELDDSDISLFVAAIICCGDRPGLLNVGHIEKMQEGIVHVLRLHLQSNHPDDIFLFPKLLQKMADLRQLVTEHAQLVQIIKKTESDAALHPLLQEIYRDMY
Outline: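 Chemiluminescence from complemented enzyme reported PPARalpha activation in cells after 6 hr of compound treatment at 37 C. The detection reagent was incubated for 60 min at room temperature, and compounds were scored as agonists.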

[11] = qHTS assay for small molecule agonists of the antioxidant response element (ARE) signaling pathway measured by Nrf2-dependant transcriptional activity - cell viability counter screen (AID 720653; active = well fitted curve in the direction sought with a large enough effect in the repeat runs; an effect the other way counts as inactive or inconclusive); details: ARE-bla HepG2 viability, CellTiter-Glo ATP luminescence, 16 h; max response: stronger effect = lower value
Outline: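 Cytotoxicity counter screen: intracellular ATP quantified by CellTiter-Glo luminescence in the same ARE-bla HepG2 plates, after 16 h compound exposure and a 2 h beta-lactamase substrate step.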

[12] = qHTS assay for cell viability of the p53RE-bla HCT-116 cell line (AID 743292); details: p53RE-bla HCT-116 viability, ATP luminescence, 16 h; series mostly up to 95 µM; note: nearly all actives have a fitted effect of over 55% in size; note: potency is the fitted concentration of half-maximal effect
Outline: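 Viability of compound-treated p53RE-bla HCT-116 cells is taken from ATP-dependent luciferase luminescence. Treatment lasts 16 h at 37 C after a 5 h settling period; detection follows 30 min at room temperature.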

[13] = Cellular Toxicity (caspase-3) SHSY5Y (AID 657); details: SH-SY5Y caspase-3 activation; series mostly up to 91.7 µM
Outline: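 SH-SY5Y human neuroblastoma cells (1500/well) were treated with compounds for 16 h at 37 °C, then Caspase-Glo 3/7 luminescence was read after 1 h at room temperature. Data normalized to DMSO and 10 uM staurosporine; AC50 from Hill fits.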

[14] = Cellular Toxicity (caspase-3) Mesangial (AID 660); details: mesangial cells, normalized: DMSO 0%, 100 µM tamoxifen 100%; series mostly up to 91.7 µM;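 note: combined caspase 3 and 7 activity read by Caspase-Glo luminescence; cells exposed to compound for 16 h before the caspase read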
Outline: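 Luminescent Caspase-Glo 3/7 readout (aminoluciferin substrate cleavage, 20 min RT) after 16 h compound exposure at 37 °C of normal human mesangial cells. Signal increase normalized between DMSO basal and 100 uM tamoxifen; Hill-equation AC50.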

[15] = Cellular Toxicity (caspase-3) SK-N-SH (AID 661); details: SK-N-SH caspase-3 activation, qHTS, DMSO as zero, staurosporine as full; series mostly up to 91.7 µM
Outline: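 Luminescent Caspase-Glo 3/7 read-out after 16 hr compound exposure of SK-N-SH neuroblastoma cells at 37 °C. Signal increase normalized to DMSO (basal) and 10 uM staurosporine (100%); AC50 from Hill equation fits of qHTS concentration-response data.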

[16] = Cellular Toxicity (caspase-3) Hek293 (AID 664); details: HEK293 caspase-3 activation, DMSO = 0%, 100 µM tamoxifen = 100%; at 92.2 µM (top of the series);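 note: cells exposed to compound for 16 h at 37 °C before readout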
Outline: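 Luminescent Caspase-Glo 3/7 readout (aminoluciferin release) in HEK293 cells after 16 h compound treatment, 37 °C. Normalization: DMSO = basal, 100 uM tamoxifen = 100% stimulation. Concentration-response fitted with standard Hill equation for AC50.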

[17] = Cellular Toxicity (caspase-3) N2a (AID 665); details: N2a cells, luminescence, normalized: DMSO 0%, 10 µM staurosporine 100%; series mostly up to 92.2 µM;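 note: compound exposure lasted 16 h at 37 °C before readout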
Outline: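 Luminescent Caspase-Glo 3/7 readout in N2a mouse neuroblastoma cells after 16 h compound exposure at 37 °C. Signal scaled to DMSO (basal) and 10 uM staurosporine (100%). Concentration-response fitted with Hill equation for AC50.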

[18] = MultiTox-Fluor Cytotoxicity Assay - LYMP1-001 - Dead Cells (AID 946); details: LYMP1-001 lymphoblastoid cells, dead-cell protease fluorescence; series mostly up to 92.2 µM; note: potency is the fitted concentration of half-maximal effect
Outline: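 Cytotoxicity as increased dead-cell protease fluorescence (bis-AAF-R110, 485/520 nm), read 60 min after MultiTox-Fluor reagent. Human lymphoblastoid line exposed 16 h; Hill-fitted AC50, with DMSO as 0% and 15 uM tetraoctylammonium bromide as 100%.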

[19] = MultiTox-Fluor Cytotoxicity Assay - LYMP1-003 - Live Cells (AID 962); details: LYMP1-003 lymphoblastoid cells, MultiTox-Fluor live-cell protease fluorescence; series mostly up to 92.2 µM;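 note: cytotoxic hits lower the live-cell protease signal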
Outline: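 Readout: live-cell fluorescence (Ex/Em=405/510) from GF-AFC cleavage after 60 min MultiTox-Fluor reagent at room temperature. Lymphoblastoid LYMP1-003 cells, 16 hr compound treatment, 37 C. Concentration-response fitted to standard Hill equation for AC50.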

[20] = qHTS assay for cell viability of HEK293 cells (AID 743288); details: ATP luminescence (CellTiter-Glo), 18 h; max response: stronger effect = lower value; note: nearly all actives have a fitted effect of over 50% in size
Outline: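 After 18 h compound exposure at 37 C, parental HEK293 cells (2,000/well) are lysed with CellTiter-Glo and luminescence is read following 30 min at room temperature.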

Row | Compound | Potency [1] | Potency [2] | Potency [3] | Potency [4] | outcome [5] | Potency [6] | Potency [7] | Potency [8] | Potency [9] | max response [10] | max response [11] | Potency [12] | Potency [13] | outcome [14] | outcome [15] | caspase-3 activation [16] | outcome [17] | Potency [18] | Potency [19] | max response [20]
1 | CC1=C(/C=C/C(C)=C/C=C/C(C)=C/C=O)C(C)(C)CCC1 | 33.4 µM (active) | 63.1 µM (active) | 39.8 µM (active) | inactive | inactive | 31.6 µM (active) | 31.6 µM (active) | 50.1 µM (active) | inactive | -2.8% | 2.27% | 50.1 µM (active) |  |  |  |  |  |  |  | 
2 | CCNC(=S)NCC | > 92 µM | inactive | inactive | inactive | inactive | inactive | inactive | inactive | inactive | -2.88% | -3.61% | inactive | inactive | inactive | inactive | -2.38% | inactive | inactive | inactive | -6.53%
3 | C/C=C1/C(=O)C[C@H]2[C@@H]3CCC4=CC(=O)CC[C@]4(C)[C@H]3CC[C@]12C | > 92 µM | inactive | inactive | inactive | inactive | inactive | inactive |  | inactive | -2.73% | -1.31% | inactive | inactive | inactive | inactive |  | inactive | 39.8 µM (active) | inactive | 
4 | COc1cc(-c2ccc(N=C=O)c(OC)c2)ccc1N=C=O | > 92 µM | inactive | inactive | inactive | inactive | inactive | inactive | inactive | inactive | 20.1% | 21.7% and 2.99% | inactive | inactive | inactive | inactive | 2.71% | inactive | inactive | inactive | -1.14% and -5.75%
5 | CCOC(=O)C1OC1c1ccccc1 (centres undefined) | > 92 µM | inactive | inactive | inactive | inactive | inactive | inactive | inactive | inactive | -1.32% | 8.37% | inactive | inactive | inactive | inactive | 0.955% | inactive | inactive | inactive | -1.14%
6 | OC1CCCCC1 | > 92 µM | inactive | inactive | inactive | inactive | inactive | inactive | inactive | inactive | -5.19% | 16.5% | inactive | inactive | inactive | inactive | -0.682% | inactive | inactive | inactive | 10.8%
